Reference: PubChem BioAssay (Tox21)
Records with an inconclusive call do not appear. Unmarked numbers belong to inactive results. The call rests on the fitted dose curve; in most records, active means well fitted activation curve with a large enough effect in the signal ratio in the repeat runs (not every such curve was filed as active); inconclusive means weak or mixed curves; inactive means flat fitted curve, though single readings scatter; the % refers to the signal ratio.

assay: qHTS assay to identify small molecule agonists of the TGF-beta/Smad signaling pathway (AID 1346859); conditions: SBE-bla HEK293T, TGF-beta/Smad beta-lactamase reporter, 5 h; series mostly up to 76.8 µM; activation: at the top concentration
Description: U.S. Tox21 Program National Center for Advancing Translational Sciences [NCATS] NIH Chemical Genomics Center [NCGC] U.S. Environmental Protection Agency [EPA] National Institutes of Environmental Health Sciences [NIEHS] National Toxicology Program [NTP] U.S. Food and Drug Administration [FDA] Tox21 Assay Overview: Transforming growth factor beta (TGF-beta) superfamily consists of a large number of structurally related dimeric proteins that act as hormones or local mediators in regulating a wide range of biological functions. This superfamily includes TGF-betas themselves, the bone morphogenetic proteins (BMPs) and the activins. These ligands induce oligomerization of serine/threonine receptor kinases and phosphorylate the cytoplasmic signaling molecules of Smad protein family. CellSensor SBE-bla HEK 293T cell line (Life Technologies, Carlsbad, CA), responsive to TGF-beta was used to screen Tox21 10K compound library for identification of agonists/antagonists of the Smad signaling pathway. This cell line contains a beta-lactamase reporter gene under control of the Smad binding element (SBE) stably integrated into HEK 293T cells.
Tox21 Assay Protocol Summary: SBE-bla HEK 293T cells were dispensed at 4,000/well in 6 uL of assay medium into black wall/clear-bottom 1536-well plates using a Multidrop Combi (ThermoFisher Scientific, Waltham, MA) dispenser. After the assay plates were incubated at 37 C and 5% CO2 for an overnight, 23 nL of compounds dissolved in DMSO, positive controls or DMSO only was transferred to the assay plate by a Pintool station (Kalypsys, San Diego, CA). The assay plates were incubated at 37 C and 5% CO2 for 5 hr. One uL of LiveBLAzer B/G FRET substrate (Life Technologies) was added using a Flying Reagent Dispenser (Aurora Discovery, San Diego, CA) and the plates were incubated at room temperature for 2 hr. Fluorescence intensity (405 nm excitation, 460 nm and 530 nm emissions) was measured using an Envision plate reader (PerkinElmer, Shelton, CT).
On the % scale 0 is the no-effect control and ±100 the full control effect.

SMILES | activation
Cc1ncc2n1-c1ccc(Cl)cc1C(c1ccccc1F)=NC2 | -4.09% [at 35.3 µM]
COc1cc(OC)nc(NC(=O)NS(=O)(=O)c2ncccc2C(=O)N(C)C)n1 | 0.343%
O=C1c2ccccc2C(=O)c2ccccc21 | -3.6% [at 15.8 µM]
Cc1ncsc1CCCl | 2.73% [at 35.3 µM]
CN1CCN(C(=O)O[C@H]2c3nccnc3C(=O)N2c2ccc(Cl)cn2)CC1 | 2.89% [at 35.3 µM]
Nc1cc2c3c(c1)C(c1ccccc1)=N[C@@H](NC(=O)c1cccnc1)C(=O)N3CC2 | -3.93%
CCCCOP(=O)(O)OCCCC | -2.45%
C[C@]1(O)CC[C@H]2[C@@H]3CCC4=CC(=O)CC[C@]4(C)[C@@]3(F)[C@@H](O)C[C@@]21C | -6.15%
CCSC(=O)N(CC)C1CCCCC1 | -0.653%
CC(=O)CCc1ccc2c(c1)OCO2 | 2.19%
CCOC(=O)/C=C(C)/C=C/C[C@@H](C)CCCC(C)C | -5.1%
ClCCOCOCCCl | -2.83%
CC(Cl)(Cl)[N+](=O)[O-] | 0.179%
[Cl][Sn]([Cl])([Cl])[Cl] | 3.78%
CNC(=O)O/N=C(\C)SC | -2.48%
C=C(C)[C@@H]1CC=C(C=O)CC1 | 0.611%
CS(=O)(=O)c1cc(C(F)(F)F)ccc1C(=O)c1cnoc1C1CC1 | -1.58%
CCCCP(CCCC)CCCC | -0.771%
[As]#[In] | 0.0482%
O=C(Nc1ccccc1)c1ccccc1I | -5.43%

SMILES | activation
O=c1oc2ccccc2c(O)c1C1CCCc2ccccc21 (stereo not given) | -3.33%
N#CC(Cl)(Cl)Cl | 0.258%
ClCC(Cl)Cl | -0.222%
ClCCCN1CCN(c2cccc(Cl)c2)CC1 | -0.13% [at 35.3 µM]
CC1CN1P(=O)(N1CC1C)N1CC1C (stereo not given) | 0.309%
CCCCOC(=O)c1ccccc1N | -9.83%
CC1(C)CON(Cc2ccccc2Cl)C1=O | 0.546%
CC1(C(=O)Nc2ccc(O)c(Cl)c2Cl)CCCCC1 | 0.767%
CC1(C)C(=O)NC(=O)NC1=O | 1.9%
CC(C)NCC(O)c1ccc(N)c(C#N)c1 (stereo not given) | 0.493% [at 35.3 µM]
CCCCC(=O)Cl | 0.0188%
CC1COC2(c3ccccc3Cl)c3cc(Cl)ccc3NC(=O)CN12 (stereo not given) | -3.75% [at 35.3 µM]
C[N+](=O)[O-] | 0.0656%
CC1=C(C(=O)Nc2ccccc2)S(=O)(=O)CCO1 | 1.08%
CC(C)(C)NCC(O)c1cc(Cl)c(N)c(Cl)c1 (stereo not given) | 1.41% [at 35.3 µM]
O=[N+]([O-])c1cccc(O)c1 | 0.874%
CCS(=O)(=O)CCSP(=O)(OC)OC | -0.104%
C(CCOCC1CO1)COCC1CO1 (stereo not given) | 0.563%
CCCCc1c(C)nc(NCC)[nH]c1=O | -0.972%
O=C(Cc1ccccc1)OCc1ccccc1 | 2.24%
